In the supplement of paper PMC10849652:
About 8,800 targets were measured; listed, in parts, are those with a hit and a random draw of the rest. About 0.5% of all pairs of compound and target were hits.

Columns and labels:
Experiment in all cases: log2 fold change, soluble protein after heating vs DMSO (PISA); higher = thermal stabilisation; K562 lysate, 10 uM; active = over 0.2 and 3.5 SD of the protein, either way, in both replicates (recomputed)
erlotinib = compound: C#Cc1cccc(Nc2ncnc3cc(OCCOC)c(OCCOC)cc23)c1 [erlotinib]
Summary of the method: (§1)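 Log-two fold change in thermal stability relative to solvent controls is reported from duplicates. For each sample, crude K562 extract from dounce-homogenised pellets in PBS pH 7.4 with 1 mM MgCl2, at 1 mg/mL protein, was treated with 10 μM compound for 30 min. Aliquots heated for 3 min across 48°C-58°C were pooled, brought to 0.5% NP-40 at 4°C and cleared at 21,000xg for 90 min. The supernatant was quantified by TMTpro 16plex LC-MS/MS with channel sums equalised.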

[1] = compound: C/C(=N\NC(=O)C1=CC(=CC=C1)S(=O)(=O)N2CCOCC2)/C3=C(C=CC(=C3)Cl)O
Summary of the method: as §1

[2] = compound: C1=CC(=CC=C1C2=NC3=C(N2)C=C(C=C3)C(=O)N)OC4=CC=C(C=C4)Cl
Summary of the method: as §1

[3] = compound: C1=CC2=C(C=CC(=C2)/C=C\3/C(=O)NC(=NCC4=CC=CS4)S3)N=C1
Summary of the method: as §1

[4] = compound: C1=CC2=NC=CN=C2C=C1/C=C/3\C(=O)NC(=O)S3
Summary of the method: as §1

[5] = compound: C1=CC=C(C=C1)C2=NC(=C(N2)C3=CC=NC=C3)C4=CC(=C(C=C4)Cl)O
Summary of the method: as §1

[6] = compound: C1=CC=C2C(=C1)C3=NNC4=CC=CC(=C43)C2=O
Summary of the method: as §1

[7] = compound: C1CCN(C1)C(=O)NC2=CC=CC(=C2)NC3=NC=C(C(=N3)NCCC4=CN=CN4)Br
Summary of the method: as §1

[8] = compound: C1CN(CCC1(CC2=CC=C(C=C2)Cl)N)C3=NC=NC4=C3C=CN4
Summary of the method: as §1

IRAK-1-4 Inhibitor I = compound: C1COCCN1CCN2C3=CC=CC=C3N=C2NC(=O)C4=CC(=CC=C4)[N+](=O)[O-] [IRAK-1-4 Inhibitor I]
Summary of the method: as §1

Measured: log2 fold change

PAN2 isoform 2 (UniProt Q504Q3)
inactive: erlotinib 0 | [1] -0.007 | [2] -0.015 | [3] -0.005 | [4] 0.052 | [5] 0.03 | [6] 0 | [7] -0.017 | [8] -0.031 | IRAK-1-4 Inhibitor I 0.006

NADK2 (UniProt Q4G0N4)
inactive: erlotinib 0.005 | [1] -0.024 | [2] 0.011 | [3] 0.104 | [4] -0.026 | [5] -0.003 | [6] -0.017 | [7] -0.019 | [8] 0.031 | IRAK-1-4 Inhibitor I 0.025

NFATC1 (UniProt O95644)
inactive: erlotinib -0.002 | [1] -0.431 | [2] 0.045 | [3] -0.04 | [4] -0.02 | [5] 0.065 | [6] 0.009 | [7] 0.044 | [8] 0.092 | IRAK-1-4 Inhibitor I 0.077

NDUFAF5 (UniProt Q5TEU4)
UniProt Q5TEU4, sequence (Q5TEU4 whole entry, looked up): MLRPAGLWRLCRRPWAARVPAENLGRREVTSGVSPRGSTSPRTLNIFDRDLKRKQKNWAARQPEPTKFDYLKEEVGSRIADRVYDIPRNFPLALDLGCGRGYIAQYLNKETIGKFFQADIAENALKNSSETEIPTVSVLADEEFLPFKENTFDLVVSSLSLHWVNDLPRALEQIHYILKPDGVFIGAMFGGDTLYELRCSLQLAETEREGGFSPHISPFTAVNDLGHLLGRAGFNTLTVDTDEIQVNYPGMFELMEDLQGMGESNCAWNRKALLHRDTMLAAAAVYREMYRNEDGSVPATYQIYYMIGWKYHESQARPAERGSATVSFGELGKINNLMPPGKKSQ
inactive: erlotinib -0.001 | [1] 0.027 | [2] 0.016 | [3] 0.021 | [4] -0.022 | [5] 0.009 | [6] 0.11 | [7] 0.193 | [8] -0.056 | IRAK-1-4 Inhibitor I 0.07

OAT (UniProt P04181)
inactive: erlotinib -0.006 | [1] -0.074 | [2] -0.04 | [3] 0.023 | [4] 0.007 | [5] -0.017 | [6] -0.038 | [7] -0.033 | [8] 0.008 | IRAK-1-4 Inhibitor I 0.018

NUP210 (UniProt Q8TEM1)
inactive: erlotinib -0.018 | [1] -0.019 | [2] -0.049 | [3] 0.036 | [4] -0.004 | [5] -0.046 | [6] -0.157 | [7] -0.008 | [8] -0.001 | IRAK-1-4 Inhibitor I -0.009

NEK7 (UniProt Q8TDX7)
UniProt Q8TDX7, sequence (Q8TDX7 whole entry, looked up): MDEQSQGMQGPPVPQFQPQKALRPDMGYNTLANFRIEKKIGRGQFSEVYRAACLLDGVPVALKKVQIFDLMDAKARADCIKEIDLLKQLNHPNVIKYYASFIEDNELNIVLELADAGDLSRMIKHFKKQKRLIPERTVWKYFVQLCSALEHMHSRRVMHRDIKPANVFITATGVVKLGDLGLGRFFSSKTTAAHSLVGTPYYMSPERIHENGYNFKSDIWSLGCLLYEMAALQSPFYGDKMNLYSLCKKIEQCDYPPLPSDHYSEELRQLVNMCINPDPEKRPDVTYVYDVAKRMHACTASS
inactive: erlotinib -0.004 | [1] 0.042 | [2] -0.083 | [3] 0 | [4] 0.01 | [5] 0.053 | [6] 0.103 | [7] 0.011 | [8] -0.005 | IRAK-1-4 Inhibitor I 0.032

PAK1 (UniProt Q13153)
inactive: erlotinib 0.043 | [1] 0.018 | [2] 0.01 | [3] -0.017 | [4] 0.01 | [5] -0.014 | [6] 0.018 | [7] 0.028 | [8] 0.041 | IRAK-1-4 Inhibitor I -0.007

OGFOD2 (UniProt Q6N063)
inactive: erlotinib 0.034 | [1] -0.151 | [2] -0.093 | [3] -0.074 | [4] 0.022 | [5] -0.034 | [6] 0.001 | [7] 0.003 | [8] 0.006 | IRAK-1-4 Inhibitor I -0.04

NEXN (UniProt Q0ZGT2)
inactive: erlotinib 0.091 | [1] -0.011 | [2] -0.019 | [3] -0.067 | [4] -0.154 | [5] -0.144 | [6] -0.049 | [7] -0.255 | [8] 0.28 | IRAK-1-4 Inhibitor I -0.133

MTOR (UniProt P42345)
inactive: erlotinib 0.02 | [1] 0.031 | [2] -0.058 | [3] -0.022 | [4] 0.038 | [5] 0.025 | [6] -0.018 | [7] -0.012 | [8] 0.003 | IRAK-1-4 Inhibitor I 0.006

NUDT5 (UniProt Q9UKK9)
inactive: erlotinib -0.013 | [1] -0.051 | [2] 0.046 | [3] 0.027 | [4] -0.001 | [5] -0.002 | [6] -0.023 | [7] -0.026 | [8] 0.014 | IRAK-1-4 Inhibitor I 0.005

MYD88 isoform 6 (UniProt Q99836)
inactive: erlotinib -0.066 | [1] 0.007 | [2] -0.011 | [3] -0.019 | [4] -0.019 | [5] -0.015 | [6] -0.025 | [7] 0.032 | [8] -0.067 | IRAK-1-4 Inhibitor I 0.004

NARF (UniProt Q9UHQ1)
inactive: erlotinib 0.005 | [1] 0.006 | [2] 0.042 | [3] 0.007 | [4] -0.005 | [5] 0.004 | [6] 0.004 | [7] -0.009 | [8] -0.021 | IRAK-1-4 Inhibitor I -0.009

NIPBL (UniProt Q6KC79)
UniProt Q6KC79, sequence (Q6KC79 whole entry, looked up): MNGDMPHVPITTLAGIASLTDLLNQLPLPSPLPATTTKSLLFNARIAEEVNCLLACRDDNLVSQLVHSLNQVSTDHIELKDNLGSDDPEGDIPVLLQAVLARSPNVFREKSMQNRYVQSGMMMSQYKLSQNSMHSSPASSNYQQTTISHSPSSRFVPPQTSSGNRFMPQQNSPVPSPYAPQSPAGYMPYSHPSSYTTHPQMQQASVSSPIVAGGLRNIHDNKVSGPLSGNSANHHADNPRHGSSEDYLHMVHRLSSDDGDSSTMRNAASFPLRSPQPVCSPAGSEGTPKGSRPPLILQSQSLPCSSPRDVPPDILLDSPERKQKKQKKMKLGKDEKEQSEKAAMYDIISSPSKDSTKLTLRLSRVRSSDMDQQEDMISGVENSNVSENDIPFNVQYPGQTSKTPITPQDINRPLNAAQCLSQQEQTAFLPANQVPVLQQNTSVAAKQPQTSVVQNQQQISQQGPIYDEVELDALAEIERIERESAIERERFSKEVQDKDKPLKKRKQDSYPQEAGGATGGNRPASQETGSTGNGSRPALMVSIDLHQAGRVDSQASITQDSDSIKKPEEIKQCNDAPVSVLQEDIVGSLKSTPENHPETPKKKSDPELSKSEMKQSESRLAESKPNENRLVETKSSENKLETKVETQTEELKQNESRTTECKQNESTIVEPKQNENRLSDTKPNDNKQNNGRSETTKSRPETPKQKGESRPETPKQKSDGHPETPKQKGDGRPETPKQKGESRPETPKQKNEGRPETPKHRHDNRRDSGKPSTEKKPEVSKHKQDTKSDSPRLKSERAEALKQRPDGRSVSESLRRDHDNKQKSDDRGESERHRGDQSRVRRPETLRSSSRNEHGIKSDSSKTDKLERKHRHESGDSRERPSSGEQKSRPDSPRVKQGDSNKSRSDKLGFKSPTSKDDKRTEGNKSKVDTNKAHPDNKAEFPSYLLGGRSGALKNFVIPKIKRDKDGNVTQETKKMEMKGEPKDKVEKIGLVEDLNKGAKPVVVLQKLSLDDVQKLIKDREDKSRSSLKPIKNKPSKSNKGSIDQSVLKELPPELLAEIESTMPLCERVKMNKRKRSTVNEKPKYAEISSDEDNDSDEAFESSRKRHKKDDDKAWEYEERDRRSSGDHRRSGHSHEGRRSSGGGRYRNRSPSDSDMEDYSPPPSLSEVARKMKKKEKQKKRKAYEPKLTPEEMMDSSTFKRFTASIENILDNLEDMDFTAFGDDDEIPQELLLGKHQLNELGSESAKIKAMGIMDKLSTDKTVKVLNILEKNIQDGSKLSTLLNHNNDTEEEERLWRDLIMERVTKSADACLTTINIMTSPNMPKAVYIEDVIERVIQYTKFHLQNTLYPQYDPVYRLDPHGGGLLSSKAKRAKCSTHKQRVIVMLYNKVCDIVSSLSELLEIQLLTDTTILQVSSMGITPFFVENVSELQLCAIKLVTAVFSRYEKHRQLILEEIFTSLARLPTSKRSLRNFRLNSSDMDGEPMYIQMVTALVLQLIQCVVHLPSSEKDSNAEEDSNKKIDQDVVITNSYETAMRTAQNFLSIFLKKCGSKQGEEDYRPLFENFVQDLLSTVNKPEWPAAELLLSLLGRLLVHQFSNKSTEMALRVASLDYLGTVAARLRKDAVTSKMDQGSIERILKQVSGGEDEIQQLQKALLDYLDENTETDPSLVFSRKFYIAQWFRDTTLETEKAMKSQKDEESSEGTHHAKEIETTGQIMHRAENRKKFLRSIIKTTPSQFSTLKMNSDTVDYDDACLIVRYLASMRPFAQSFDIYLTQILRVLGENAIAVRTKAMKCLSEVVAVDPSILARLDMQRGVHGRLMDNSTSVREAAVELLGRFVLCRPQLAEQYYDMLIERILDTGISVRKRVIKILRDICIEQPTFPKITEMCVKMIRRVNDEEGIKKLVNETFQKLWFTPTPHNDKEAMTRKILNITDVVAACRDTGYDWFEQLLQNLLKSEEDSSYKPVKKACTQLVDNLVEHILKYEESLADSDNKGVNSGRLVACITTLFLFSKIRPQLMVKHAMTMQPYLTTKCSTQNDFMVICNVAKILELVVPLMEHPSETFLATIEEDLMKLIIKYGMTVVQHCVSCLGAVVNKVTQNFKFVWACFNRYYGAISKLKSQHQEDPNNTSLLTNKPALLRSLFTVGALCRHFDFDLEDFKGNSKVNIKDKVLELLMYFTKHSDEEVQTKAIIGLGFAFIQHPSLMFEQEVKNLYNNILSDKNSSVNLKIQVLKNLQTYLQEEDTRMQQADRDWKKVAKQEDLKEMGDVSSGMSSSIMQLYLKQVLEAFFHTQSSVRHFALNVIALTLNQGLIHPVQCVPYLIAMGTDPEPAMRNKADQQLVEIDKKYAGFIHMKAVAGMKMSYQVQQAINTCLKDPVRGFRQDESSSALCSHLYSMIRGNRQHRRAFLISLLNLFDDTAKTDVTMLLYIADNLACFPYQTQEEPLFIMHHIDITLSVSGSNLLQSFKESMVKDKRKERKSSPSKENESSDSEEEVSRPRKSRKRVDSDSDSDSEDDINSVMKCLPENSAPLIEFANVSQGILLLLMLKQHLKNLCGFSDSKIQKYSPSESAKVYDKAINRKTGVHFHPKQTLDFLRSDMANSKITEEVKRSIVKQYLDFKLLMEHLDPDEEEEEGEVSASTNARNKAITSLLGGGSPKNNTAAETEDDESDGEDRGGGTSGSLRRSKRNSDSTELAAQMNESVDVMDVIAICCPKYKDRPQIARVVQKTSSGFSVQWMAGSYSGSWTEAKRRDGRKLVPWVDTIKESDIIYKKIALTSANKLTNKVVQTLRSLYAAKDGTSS
inactive: erlotinib -0.025 | [1] 0.044 | [2] -0.003 | [3] 0.009 | [4] 0.005 | [5] -0.013 | [6] 0.003 | [7] -0.014 | [8] 0.007 | IRAK-1-4 Inhibitor I -0.043

MTCH2 (UniProt Q9Y6C9)
inactive: erlotinib 0.004 | [1] 0.051 | [2] -0.081 | [3] -0.032 | [4] -0.06 | [5] -0.004 | [6] -0.031 | [7] -0.033 | [8] -0.011 | IRAK-1-4 Inhibitor I 0.027

MSI2 (UniProt Q96DH6)
inactive: erlotinib -0.04 | [1] -0.277 | [2] 0.035 | [3] -0.047 | [4] 0.084 | [5] -0.034 | [6] -0.011 | [7] 0.03 | [8] 0.027 | IRAK-1-4 Inhibitor I 0.057

MTHFD1, A0A384N5Y3
inactive: erlotinib 0.024 | [1] 0.041 | [2] -0.004 | [3] 0.04 | [4] 0.029 | [5] 0.02 | [6] -0.039 | [7] 0.021 | [8] 0.015 | IRAK-1-4 Inhibitor I 0.002

NUF2 (UniProt Q9BZD4)
inactive: erlotinib 0.009 | [1] 0.006 | [2] -0.012 | [3] 0.03 | [4] -0.002 | [5] -0.047 | [6] -0.047 | [7] -0.039 | [8] -0.004 | IRAK-1-4 Inhibitor I -0.039

NUP205 (UniProt Q92621)
inactive: erlotinib 0.03 | [1] -0.022 | [2] -0.018 | [3] 0.049 | [4] -0.008 | [5] -0.013 | [6] -0.06 | [7] -0.009 | [8] 0.035 | IRAK-1-4 Inhibitor I 0.005

MT-ND1 (UniProt P03886)
UniProt P03886, sequence (P03886 whole entry, looked up): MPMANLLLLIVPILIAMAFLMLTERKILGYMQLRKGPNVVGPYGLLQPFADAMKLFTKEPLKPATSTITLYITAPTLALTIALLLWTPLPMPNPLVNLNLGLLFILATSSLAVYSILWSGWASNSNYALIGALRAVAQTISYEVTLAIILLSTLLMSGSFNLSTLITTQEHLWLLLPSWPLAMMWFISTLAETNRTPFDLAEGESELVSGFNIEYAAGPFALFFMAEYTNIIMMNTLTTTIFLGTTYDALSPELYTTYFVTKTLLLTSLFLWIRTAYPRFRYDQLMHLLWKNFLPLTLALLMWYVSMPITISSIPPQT
inactive: erlotinib -0.061 | [1] -0.227 | [2] -0.14 | [3] 0.055 | [4] -0.036 | [5] -0.005 | [6] 0.061 | [7] -0.038 | [8] 0.02 | IRAK-1-4 Inhibitor I 0.004

NDUFS1 isoform 2 (UniProt P28331)
inactive: erlotinib -0.006 | [1] 0.033 | [2] -0.045 | [3] 0.025 | [4] 0.027 | [5] -0.033 | [6] -0.027 | [7] -0.052 | [8] 0.006 | IRAK-1-4 Inhibitor I 0.006

OPA1 isoform 2 (UniProt O60313)
inactive: erlotinib 0.003 | [1] 0.03 | [2] -0.078 | [3] 0.024 | [4] 0.01 | [5] -0.022 | [6] -0.026 | [7] -0.015 | [8] 0.021 | IRAK-1-4 Inhibitor I 0.003

MSH3 (UniProt P20585)
inactive: erlotinib -0.046 | [1] -0.021 | [2] 0.042 | [3] 0.011 | [4] -0.025 | [5] 0.007 | [6] -0.026 | [7] -0.038 | [8] 0.058 | IRAK-1-4 Inhibitor I 0.004

NLRP2 (UniProt Q9NX02)
inactive: erlotinib 0.004 | [1] -0.015 | [2] -0.002 | [3] -0.005 | [4] -0.013 | [5] -0.002 | [6] -0.021 | [7] 0.01 | [8] -0.031 | IRAK-1-4 Inhibitor I -0.043

MRPL51 (UniProt Q4U2R6)
inactive: erlotinib -0.067 | [1] -0.05 | [2] -0.027 | [3] 0.08 | [4] -0.036 | [5] -0.039 | [6] 0.036 | [7] -0.006 | [8] -0.09 | IRAK-1-4 Inhibitor I 0.001

MYO1C (UniProt O00159)
UniProt O00159, sequence (O00159 whole entry, looked up): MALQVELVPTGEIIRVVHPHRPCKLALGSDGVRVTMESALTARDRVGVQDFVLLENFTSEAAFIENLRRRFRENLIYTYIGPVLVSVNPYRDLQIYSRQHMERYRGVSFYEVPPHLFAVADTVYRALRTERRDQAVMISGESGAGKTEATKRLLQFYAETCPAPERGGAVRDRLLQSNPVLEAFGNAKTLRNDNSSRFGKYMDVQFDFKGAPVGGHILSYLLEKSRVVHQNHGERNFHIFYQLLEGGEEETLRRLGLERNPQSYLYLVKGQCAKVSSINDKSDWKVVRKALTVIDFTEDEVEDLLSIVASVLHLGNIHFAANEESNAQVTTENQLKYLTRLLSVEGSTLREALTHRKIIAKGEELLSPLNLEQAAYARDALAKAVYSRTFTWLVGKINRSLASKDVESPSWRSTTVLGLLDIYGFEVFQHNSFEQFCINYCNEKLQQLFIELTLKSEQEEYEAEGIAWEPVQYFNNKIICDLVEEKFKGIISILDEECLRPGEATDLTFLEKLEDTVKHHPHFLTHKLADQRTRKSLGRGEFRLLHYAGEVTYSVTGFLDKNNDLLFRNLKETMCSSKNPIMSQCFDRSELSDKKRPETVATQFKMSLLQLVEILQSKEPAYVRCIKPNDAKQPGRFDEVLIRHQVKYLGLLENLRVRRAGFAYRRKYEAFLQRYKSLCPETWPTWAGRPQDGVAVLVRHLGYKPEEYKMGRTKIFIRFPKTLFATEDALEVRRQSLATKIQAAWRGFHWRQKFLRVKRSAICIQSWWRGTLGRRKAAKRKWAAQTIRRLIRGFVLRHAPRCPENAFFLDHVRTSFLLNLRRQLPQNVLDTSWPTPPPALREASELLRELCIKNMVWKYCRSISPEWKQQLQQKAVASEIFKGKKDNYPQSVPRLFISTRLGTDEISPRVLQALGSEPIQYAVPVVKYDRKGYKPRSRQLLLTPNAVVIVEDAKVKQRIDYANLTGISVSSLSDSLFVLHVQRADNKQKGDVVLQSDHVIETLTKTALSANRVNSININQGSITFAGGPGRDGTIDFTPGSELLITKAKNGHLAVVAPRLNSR
inactive: erlotinib -0.002 | [1] -0.005 | [2] 0.003 | [3] 0.017 | [4] 0.006 | [5] 0.047 | [6] -0.003 | [7] -0.021 | [8] -0.032 | IRAK-1-4 Inhibitor I -0.055

PAXBP1 (UniProt Q9Y5B6)
inactive: erlotinib 0.019 | [1] -0.035 | [2] 0.025 | [3] -0.01 | [4] 0.018 | [5] 0.026 | [6] -0.04 | [7] -0.022 | [8] 0.029 | IRAK-1-4 Inhibitor I 0.013

NELFCD (UniProt Q8IXH7)
inactive: erlotinib 0.034 | [1] 0.015 | [2] 0.007 | [3] 0.031 | [4] -0.019 | [5] -0.019 | [6] -0.044 | [7] -0.004 | [8] 0.023 | IRAK-1-4 Inhibitor I -0.036

NUSAP1 (UniProt Q9BXS6)
inactive: erlotinib -0.011 | [1] -0.466 | [2] 0.025 | [3] -0.008 | [4] -0.033 | [5] 0.008 | [6] 0.035 | [7] 0.012 | [8] 0.001 | IRAK-1-4 Inhibitor I -0.005
